CYP2C9 inh = blockers of cytochrome P450 2C9 activity – biochemical, luminescence, ADME assay, primary screen; 96,000 compounds, 20% hits; AID 777, 2007; P11712; CYP2C9 Supersomes, luciferin-H conversion; inhibition, % at 5 µM;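 active means blocking of liver enzyme CYP2C9 beyond about 50% at 5 µM, limit read from the data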
Target sequence (P11712 whole entry, looked up): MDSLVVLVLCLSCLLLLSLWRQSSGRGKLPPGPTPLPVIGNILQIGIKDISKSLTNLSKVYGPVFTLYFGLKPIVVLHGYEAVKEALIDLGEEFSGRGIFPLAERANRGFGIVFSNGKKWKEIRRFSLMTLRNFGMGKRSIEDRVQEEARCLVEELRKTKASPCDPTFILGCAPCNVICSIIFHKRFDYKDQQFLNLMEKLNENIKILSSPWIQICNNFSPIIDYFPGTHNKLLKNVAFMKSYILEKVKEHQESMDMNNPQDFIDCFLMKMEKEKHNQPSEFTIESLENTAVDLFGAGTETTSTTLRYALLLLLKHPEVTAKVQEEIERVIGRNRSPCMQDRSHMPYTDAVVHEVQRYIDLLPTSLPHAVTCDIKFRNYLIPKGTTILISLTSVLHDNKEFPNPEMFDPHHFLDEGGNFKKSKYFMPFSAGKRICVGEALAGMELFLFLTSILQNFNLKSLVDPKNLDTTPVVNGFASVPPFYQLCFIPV
CYP2C19 act = human CYP2C19 activators, primary screen, biochemical, luminescence. Cytochrome P450 2C19 (Homo sapiens), P33261. recombinant CYP2C19, luciferin-H EGE luminescence; active compounds read high; 0 = fully inhibited enzyme, 1 = untreated enzyme. activation factor at 5 µM. 96,000 tested, under 10 active. AID 1025, 2008;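 active means activation factor of at least 2 at 5 µM in the primary screen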;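 further: 0 = wells with 2.5 mM tranylcypromine and 1 = vehicle-only wells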
CYP2C9 activ = human CYP2C9 activators, primary screen, biochemical, luminescence; Cytochrome P450 2C9 (Homo sapiens), P11712; recombinant CYP2C9, luciferin-H conversion; active compounds read high; factor 1 = untreated enzyme, 0 = blocked; activation factor at 5 µM; 96,000 compounds, 1.4% hits; AID 1024, 2008;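 active means activation factor of 2 or more for CYP2C9 at a 5 µM dose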;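 further: 0 = sulfaphenazole-blocked wells and 1 = vehicle-only wells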
CYP2C19 inh = blockers of cytochrome P450 2C19 activity – biochemical, luminescence, ADME assay, primary screen | 96,000 compounds, 21% hits | P33261 | AID 778, 2007 | CYP2C19 Supersomes, luciferin-H EGE luminescence, 30 min | inhibition, % at 5 µM;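 active means CYP2C19 inhibition above a set limit at 5 µM in the primary screen, cut at about 50% in these data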;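 further: plate controls were negative control wells for no effect and 2.5 mM tranylcypromine positive control for full effect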
PostGolgi yeast = phenotypic screen on post-Golgi transport, primary screen; post-Golgi transport phenotypic cell assay; 98,000 compounds, 0.9% hits; inhibition, % at 10 µM; AID 739, 2007;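 further: yeast cells grown in 1536-well plates; yeast grown about 18 h at 30C before absorbance read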
PostGolgi ctrl = growth inhibition of yeast control strain, primary screen, counter-screen for post-Golgi transport modulator project; 98,000 compounds, 5% hits; efflux-deficient yeast background strain, growth absorbance A615, 16 h; inhibition, % at 10 µM; AID 738, 2007
Starred values were filed as active, the others as inactive; . = no result shown. Only some compounds are listed: those with a hit (about 32% of all), similar ones and a draw of the others. Unless noted, no stated cut-off is given here; in the data, active means inhibition above about 30%; inactive means the rest.

SMILES | CYP2C9 inh | CYP2C19 act | CYP2C9 activ | CYP2C19 inh | PostGolgi yeast | PostGolgi ctrl
O=C(C1CC(c2ccccc2O)=NO1)N1CCc2ccccc2C1 (stereo not given) | 34 | 0.4 | 0.7 | 62* | 4 | 19
COCC(=O)Nc1nnc(SCC(=O)NCc2cccs2)s1 | -5 | 0.9 | 1.1 | 6 | 0 | 8
CCOC(=O)c1c(C)oc2cc(Br)c(O)c(Br)c12 | 67* | 1 | 0.3 | -2 | -7 | 52*
O=C(Nc1ccccc1)O/N=C/c1ccncc1 | 60* | 0.3 | 0.4 | 70* | 6 | -1
O=c1[nH]c2c(s1)C=Nc1ccccc1N2 | -14 | 1.1 | 1.1 | -13 | -2 | 0
CC(C)N(Cc1nc(-c2ccccc2)no1)C(=O)CN1C(=O)c2ccccc2C1=O | . | . | . | . | -1 | 5
COc1ccc(C)cc1NC(=O)C1C2C=CC(C2)C1C(=O)O (stereo not given) | -11 | 1.1 | 1.1 | -9 | 8 | -1
COc1cc(OC)cc(C(=O)NN2CCCCC2)c1 | -15 | 1.1 | 1.2 | -9 | -7 | 18
CCNS(=O)(=O)c1ccc(OC)c(C)c1 | -174 | 0.8 | 2.7* | 24 | 0 | 11
Cc1cc(C(=O)CN2C(=O)c3ccccc3C2=O)c(C)n1C1CC1 | -31 | 1 | 1.3 | 0 | -1 | 1
O=C(NCc1ccc2c(c1)OCO2)c1cccc(C(=O)NCc2ccc3c(c2)OCO3)c1 | 11 | 0.9 | 0.9 | 8 | 7 | 3
Brc1ccccc1-c1nnc(COc2ncnc3c2cnn3-c2ccccc2)o1 | 30 | 0.8 | 0.7 | 16 | 1 | 74*
O=C1CSC2(C(=O)N3CCCc4cccc2c43)N1c1cccc(C(F)(F)F)c1 (stereo not given) | 26 | 0.8 | 0.7 | 20 | -1 | 18
COc1ccc(/C=N/N2C(=O)CSC2=S)cc1 | -7 | 1.2 | 1.1 | -18 | -1 | 0
CC1CCCCN1C(=O)CSc1ccc(-c2ccc(F)cc2)nn1 (stereo not given) | 35 | 0.4 | 0.7 | 61* | -5 | 45*
Cc1nc(SC2CC(=O)N(c3cc(Cl)cc(Cl)c3)C2=O)nc2c1CCCC2 (stereo not given) | 47 | 0.7 | 0.5 | 28 | 14 | 59*
O=C(c1ccc(C#Cc2ccccc2)o1)N1CCN(c2ccccn2)CC1 | 56* | 0.8 | 0.4 | 15 | -1 | 42*
C/C(=N/OCC(=O)Nc1ccc(C)cc1C)c1cccs1 | 98* | 0.1 | 0 | 93* | 9 | 19
CCc1ccc(N(C(=O)c2csnn2)C(C(=O)NCc2ccccc2)c2ccco2)cc1 (stereo not given) | 43 | 0.5 | 0.6 | 47 | 6 | -1
CCOC(=O)c1cnc(-n2nc(C)cc2C)nc1NCCc1ccccc1 | 92* | 0.2 | 0.1 | 83* | 6 | 39*
CCC(C)c1c(O)nc(SCC(=O)Nc2ccccc2)[nH]c1=O (stereo not given) | 76* | 0.3 | 0.2 | 73* | 2 | 2
Cc1ccc(-c2cc(C(=O)NCCCn3ccnc3)c3cc(Br)ccc3n2)o1 | 100* | 0.1 | 0 | 94* | 0 | -5
O=C(CCC(=O)N1CCN(S(=O)(=O)c2ccccc2)CC1)c1cccs1 | 32 | 0.8 | 0.7 | 25 | 8 | -3
Cc1nn(Cc2ccc(F)cc2)c(C)c1NC(=O)c1cc(-c2ccc3c(c2)OCO3)on1 | -4 | 1 | 1 | -1 | -6 | 17
CCOc1ccc(C2CC(c3ccc(OC)c(OC)c3)n3nc(N)nc3N2)cc1 (stereo not given) | 4 | 1 | 1 | 3 | 2 | 14
SMILES | CYP2C9 inh | CYP2C19 act | CYP2C9 activ | CYP2C19 inh | PostGolgi yeast | PostGolgi ctrl
O=C(Oc1ccccc1)c1ccc(COC(=O)c2cnccn2)cc1 | 56* | 0.6 | 0.4 | 45 | -9 | 4
CC(C)CCN1C(=O)c2ccc(C(=O)OCn3nnc4ccccc4c3=O)cc2C1=O | 10 | 0.9 | 0.9 | 8 | -9 | -3
COc1cc(NS(=O)(=O)c2ccc(NC(=O)NC3CCCCC3)cc2)nc(OC)n1 | 8 | 1.1 | 0.9 | -7 | 1 | 4
O=C(Cc1cccs1)N1CCCC(c2nc3c(nnn3Cc3cccc(Cl)c3)c(=O)[nH]2)C1 (stereo not given) | 96* | 0.3 | 0 | 66* | 1 | 3
COc1ccc(CNc2n[nH]c(NCc3ccc(OC)c(OC)c3)n2)cc1OC | -1 | 1 | 1 | -3 | 3 | 2
Cc1ccc(CSc2nc3ccccc3c(=O)n2CCCC(=O)NCc2ccco2)cc1 | 98* | 0.3 | 0 | 74* | -7 | 19
CCc1cccc(NC(=O)c2ccc(Br)o2)c1 | 18 | 0.3 | 0.8 | 70* | 6 | 20
O=C(CCCOc1ccc(Cl)cc1Cl)Nc1ccncc1 | 100* | 0 | 0 | 99* | 25 | 61*
COCCN(C(=O)CSc1nnc(Nc2ccccc2F)s1)c1c(N)n(Cc2ccccc2)c(=O)[nH]c1=O | 62* | 0.7 | 0.4 | 32 | -5 | -3
CCc1ccc2[nH]c(=O)c(CN(CCCN3CCOCC3)C(=O)Nc3ccccc3)cc2c1 | 48 | 0.4 | 0.5 | 56* | -5 | 4
Cc1ccc(NN2C(=O)C=C(c3ccc(Cl)cc3)C2=O)cc1 | 56* | 1 | 0.4 | -5 | 106* | 99*
CCOC(=O)/C(C#N)=C\c1cc(C)n(-c2ccccc2)c1C | 22 | 0.8 | 0.8 | 21 | -2 | 25
C/C(CC(=O)NCc1ccco1)=N\NC(=O)Cc1ccccc1 | 0 | 0.9 | 1 | 7 | -5 | 5
O=C(CCl)N(c1ccc(Cl)cc1)c1c[nH]c2ccccc12 | 82* | 0.1 | 0.2 | 90* | 26 | 44*
CCOC(=O)C1CCCN(Cc2ccc(OCC)cc2)C1 (stereo not given) | -5 | 0.2 | 1 | 76* | -4 | -4
CC(=O)N1CCN(c2ccc(Oc3nnnn3-c3ccccc3)cc2)CC1 | -1 | 1 | 1 | 4 | -5 | 12
CC(C)n1c(N2CCN(C(=O)NCc3ccccc3)CC2)nc2ccccc21 | -7 | 0.8 | 1.1 | 18 | 9 | -8
CN(C)c1ccc(CN(C)C2CCCCC2)cc1 | 0 | 0.1 | 1 | 93* | 3 | 7
O=C(COC(=O)c1ccc(S(=O)(=O)NCc2ccco2)cc1)NC1CCCCC1 | 31 | 1 | 0.7 | 3 | 17 | -7
CCC(c1nnnn1CCOC)N1CCN(Cc2ccccc2)CC1 (stereo not given) | 18 | 0.9 | 0.8 | 10 | -2 | 31*
COc1cccc(N(C(=O)CNC(=O)c2ccco2)C(C(=O)NC2CCCC2)c2ccncc2)c1 (stereo not given) | 20 | 0.4 | 0.8 | 57* | -2 | -2
COc1cccc(/C=C/C(=O)c2ccc[nH]2)c1 | 17 | 0.3 | 0.8 | 70* | -4 | -1
N#C/C(=C/c1ccc(N2CCCC2)c([N+](=O)[O-])c1)c1nc2ccccc2[nH]1 | 58* | 0.3 | 0.4 | 73* | 4 | 2
CC1CCCC(NC(=O)C2CCCN2S(=O)(=O)c2cccc3nsnc23)C1C (stereo not given) | 57* | 0.1 | 0.4 | 87* | -1 | 14

Screening data as filed in PubChem.
